# Laboratory results from ChEMBL document CHEMBL3988442, “University of Dundee, Small-Polar-MMV Screening Library” (2021).
# The whole screen tested about 48,000 compounds, of which about 13,000 (27%) showed an effect of 50% or more. The list shows a part of the results.
# Tested on: Wolbachia pipientis
# Experiment: Anti-Wolbachia Cell-Based Screen
# Assay type: functional
# Design: scale not given: in the data most compounds retested in dose-response had high values
# Settings: 5 µM
row,Compound,Percent Effect [%]
1,O=S(=O)(CCN1CCOC(Cn2cncn2)C1)c1ccccc1 (stereo not drawn),-0.6358
2,COCC(=O)N[C@H](C(=O)NC(C)c1cccc(C)c1C)C(C)C (stereo partly drawn),4.041
3,Cc1ccc2c(n1)N(CCn1cccn1)CCN(CC1CC1)C2.O=C(O)C(F)(F)F.O=C(O)C(F)(F)F,102.9
4,COC(=O)c1cccc2nc([C@H]3CCN(Cc4ccccc4F)C3)oc12,4.5
5,CCCNC(=O)CNC(=O)CC1CCCc2cc(OC)ccc21 (stereo not drawn),-20.04
6,CCNC(=O)N1CCC(Nc2nccc(NCC)n2)CC1,-9.692
7,O=C(NCCn1ccnc1C1CCOC1)c1cccnc1 (stereo not drawn),-7.177
8,Cc1ccc(CNC(=O)c2c[nH]nc2NC(=O)C2CCC2)cc1,4.147
9,Cc1noc(CCNC(=O)c2ccc(Br)c(S(=O)(=O)N(C)C)c2)n1,13.21
10,Cc1csc(C2(NCc3nc(-c4ccco4)no3)CCCC2)n1,-16
11,Cc1nccnc1N1CCC2(CCCN(C3CCOCC3)C2=O)C1 (stereo not drawn),28.32
12,CS(=O)(=O)NCC(=O)NC(Cc1ccccc1)C1CCCC1 (stereo not drawn),-11.78
13,Cc1nc(CN2CCC(C(=O)O)(n3ccc(C(C)C)n3)CC2)co1,99.57
14,CC(=O)N1CC=C(n2c(=O)[nH]c3ccccc32)CC1,120.7
15,O=C(NC1CC1)[C@H]1C[C@H]2OCC[C@H]2N(Cc2ccc(F)cc2)C1.O=C(O)C(F)(F)F,-3.794
16,CC(C)Cc1cc(CC2(NCc3ccccc3Cl)COC2)no1,-7.466
17,c1ccc(-c2cc(CN3C[C@@H]4CC[C@H](C3)N(CC3CCC3)C4)on2)cc1,10.47
18,CCCc1nnsc1C(=O)N1CCN(CC(O)C2CC2)CC1.Cl (stereo not drawn),-6.099
19,O=C(NCCc1cccs1)[C@]12COC[C@H]1CN(c1ncccn1)C2.O=C(O)C(F)(F)F,-26.22
20,Cc1nnc([C@H]2CCN(CCCc3ccccc3)C2)o1,-2.923
21,CCc1ccc(OCC(O)CN2CCN(S(C)(=O)=O)CC2)cc1 (stereo not drawn),13.83
22,O=C(O)CC[C@@H]1CN(c2ccncc2)CC[C@@H]1N1CCOCC1,-3.387
23,N#Cc1ccc(N2CCCC(CO)(CCOc3ccccc3)C2)nc1 (stereo not drawn),-8.429
24,Cc1csc(N2CCN(CC(=O)Nc3c(C)n[nH]c3C)CC2C)n1 (stereo not drawn),7.256
25,Cc1ccc(CCCC(=O)N2CC(=O)Nc3cccnc32)s1,-7.748

row,Compound,Percent Effect [%]
1,Clc1cccc(N2CCC(NCc3ncc[nH]3)C2)c1 (stereo not drawn),-6.784
2,CNS(=O)(=O)CC1CCCN1c1ccc(Br)cn1 (stereo not drawn),-12.02
3,CCCN1CCC(Cc2noc(-c3cc4cccnc4nc3C)n2)CC1,109.3
4,CN(CCc1ccccn1)C(=O)Nc1cc(C(F)(F)F)c[nH]c1=O,14.36
5,Cc1nn(C)cc1S(=O)(=O)N[C@@H]1CCC[C@@H](n2ccnc2)[C@@H]1O,85.24
6,CC(C)CN1C(=O)C2(CCN(Cc3ccc(F)cc3)C2)c2ccccc21 (stereo not drawn),132
7,COc1ccccc1N1CCN(C(=O)Cn2nc(C)c(C)c2C)C(C)C1 (stereo not drawn),5.362
8,CCN(CC)c1ccc2ccc(C(=O)N3CCCCO3)cn12.O=C(O)C(F)(F)F,-8.466
9,CN(C)c1cc2c(nn1)CCN(C(=O)C1Cc3ccccc3S1)C2 (stereo not drawn),-0.2262
10,COc1cccc(COCC(=O)N2CCCC(c3nncn3C)C2)c1 (stereo not drawn),-0.5429
11,Cc1ccc(S(=O)(=O)N(C)CC(N)=O)c(Cl)c1,2.18
12,O=C(CCc1ccc(F)c(F)c1)N1CCCCC1Cn1cccn1 (stereo not drawn),87.24
13,CSC1(CNc2ncc(Br)cn2)CCOCC1,-8.791
14,CN(C)Cc1cc(=O)n2c(n1)CN(CC1CCOCC1)CCC2,-13.06
15,O=C(O)C(F)(F)F.O=C([C@H]1CN(Cc2ccc(F)cc2)C[C@H]2OCC[C@@H]12)N1CCCO1,1.984
16,CCn1c(C)nnc1CN(C)C1CCN(Cc2ccon2)C1 (stereo not drawn),7.959
17,Cc1cc(N2CCC(n3cc(CCCO)nn3)CC2)ccn1,1.957
18,CN(Cc1nccs1)C1CCN(c2ncccn2)CC1,-5.116
19,Cc1nn(C)c(C)c1C(=O)N1CCN(c2ccncc2Cl)CC1,86.38
20,c1ccc2nc(NCC3(N4CCOCC4)CCSC3)cnc2c1 (stereo not drawn),-14.05
21,O=c1cc(N2CCCCC2)cnn1C[C@H](O)CO,78.69
22,O=S(=O)(NC1CCN(CC(F)(F)F)C1)c1cc(F)cc(F)c1 (stereo not drawn),-11.02
23,CNC(=O)CN1CCC(c2cc(OC)cc(OC)c2)C1 (stereo not drawn),8.564
24,COc1ccccc1C(C)Nc1ncc(C(N)=O)cc1Cl (stereo not drawn),2.47
25,Cc1cnc(N2CC[C@H]3[C@@H]2CCC(=O)N3c2cccnc2)nc1.O=C(O)C(F)(F)F.O=C(O)C(F)(F)F,-6.762

row,Compound,Percent Effect [%]
1,CC(C)CC(CCO)CNC(=O)N1CC(C)(C)C1(C)C (stereo not drawn),-21.83
2,Cc1cc(-c2nn(C)c(Cl)c2CN2CC[C@@](O)(C3CCC3)[C@H](C)C2)no1,9.361
3,COc1c(CNCc2cccc(CN3CCOCC3)c2)c(C)nn1C,-5.316
4,O=C(NC1CC1)[C@H]1CN(Cc2ccc3c(c2)OCO3)C[C@H]2OCC[C@@H]12.O=C(O)C(F)(F)F,-14.17
5,O=S(=O)(c1ccc2c(c1)CCC2)N1CCCC(Cn2cncn2)C1 (stereo not drawn),1.903
6,CC(C)c1noc(CN(CCC2CCCCC2)CC(N)=O)n1,116.2
7,O=C(c1cn(Cc2ccc(Cl)cc2)nn1)N1CCCO1,-12.44
8,CS(=O)(=O)N1CCc2[nH]cnc2C12CCN(C(=O)c1ccc[nH]1)CC2,5.069
9,OC1(CN2CCC(Cc3ncccn3)CC2)CCCCC1,116.2
10,O=C(Cc1cccc(F)c1F)NS(=O)(=O)c1ccc(Cl)cc1F,16.65
11,COC(C(=O)N1CCN(Cc2noc(C)n2)CC1)c1ccccc1 (stereo not drawn),-8.523
12,O=C(NCC1CC1)C1=NOC2(CCN(S(=O)(=O)c3cccs3)C2)C1 (stereo not drawn),6.398
13,CCN(CC(C)C#N)C(=O)CNc1cc(Cl)ccc1C(N)=O (stereo not drawn),109.4
14,CN(Cc1ccccn1)C1COC2(CCN(Cc3nccs3)CC2)C1 (stereo not drawn),-7.584
15,COC1CCN(CCNC(=O)NC(C)c2ccc(F)c(F)c2)CC1 (stereo not drawn),2.95
16,CC(C)Cc1noc(CN(C)c2cc(N(C)C)ncn2)n1,110.5
17,CC1N(c2cnn(C)c2)C(=O)COC12CCN(CC1CC1)CC2.O=C(O)C(F)(F)F (stereo not drawn),102.9
18,Cc1noc(C2CCC3(CCN(C(=O)c4c(C)noc4C)CC3)O2)n1 (stereo not drawn),-1.941
19,COCC(=O)N1CCC(c2noc3nc(C)cc(C(F)(F)F)c23)CC1,-9.714
20,Cc1c(C2CCCN(C(=O)C3CC3)C2)n2c(nc1=O)CCC2.Cl (stereo not drawn),11.8
21,O=C(Cc1ccc(F)cc1)NCCNS(=O)(=O)c1ccc(F)c(F)c1,-6.551
22,COCCCn1cnnc1CNC(=O)c1[nH]c2c(C)cc(C)cc2c1C,0.2132
23,Cc1c[nH]nc1C1CCCN(c2cnccn2)C1 (stereo not drawn),152.5
24,Cc1cc(C(=O)N2CCC(Nc3cccnn3)CC2)no1,29.64
25,Cc1ccc(CN2CCOC3(CCN(CC4CCOC4)CC3)C2)cc1.O=C(O)C(F)(F)F.O=C(O)C(F)(F)F (stereo not drawn),104.9

row,Compound,Percent Effect [%]
1,O=C(O)c1cccnc1CN(Cc1ccsc1)C1CC1,-4.109
2,CNC(=O)[C@H]1C[C@@H]2CN(Cc3ccccc3)C[C@H]1O2.O=C(O)C(F)(F)F,106.1
3,O=C(O)c1cccnc1CN1CCCCC1CCc1ccccn1 (stereo not drawn),108.5
4,CCN(C)S(=O)(=O)NCC1(c2cccc(Br)c2)CC1,0.1722
5,CC(C)NC(=O)CN(C1CC1)C(C)C1CC1 (stereo not drawn),-3.628
6,Cc1ccc(CN2CCC3(CCCN3S(C)(=O)=O)CC2)s1.O=C(O)C(F)(F)F,-3.179
7,CCCN1CCC(CNC(=O)C2(c3ccccc3)CCC2)C1 (stereo not drawn),94.67
8,CCc1nc(CNCC2(C(N)=O)CCOCC2)cs1,1.973
9,CC(C)c1ccc(C2(C(=O)NCCS(N)(=O)=O)CCC2)cc1,-17.74
10,Cc1nn(C)c(N(C)C)c1CNC1CCc2cc(F)ccc21.Cl (stereo not drawn),58.09
11,CCc1ccc(C2CCCCCN2Cc2nc(CCOC)no2)o1 (stereo not drawn),-5.886
12,COc1ccc(OCC(=O)NS(=O)(=O)c2ccc(Br)s2)cc1,71.28
13,COCCN1CCc2cc(C(=O)O)c(NCC3CC3)nc2CC1.O=C(O)C(F)(F)F.O=C(O)C(F)(F)F,96.69
14,c1nc2n(n1)CC(NCc1nc(-c3ccsc3)no1)CC2 (stereo not drawn),-6.7
15,Cc1ccnc(C(=O)N2C[C@@H]3CN(S(C)(=O)=O)CCO[C@@H]3C2)c1.O=C(O)C(F)(F)F,-16.56
16,CCOC(=O)CNC(=O)N1CCN(c2ncccn2)CC1,-13.49
17,Cc1ccccc1C(=O)N1CC2(COC(C)(C)OC2)C1,-1.566
18,C=C(C)CN1CCOC(Cn2cncn2)C1 (stereo not drawn),-5.235
19,O=C(CCN1CCOCC1)NC(Cc1ccsc1)c1nccs1 (stereo not drawn),146.7
20,CCCOCC(=O)N1CCCC(c2nnc(CN3CCCCC3)n2C)C1 (stereo not drawn),-4.962
21,c1ccc(NCCn2cc(C3CCCNC3)nn2)cc1 (stereo not drawn),-6.163
22,Cc1nccn1C1CCCN(C(=O)c2ccc3nnc(C)n3c2)C1 (stereo not drawn),98.33
23,CNc1ncc(C(=O)N2CCCC(Cc3ccccc3OC)C2)s1 (stereo not drawn),-5.807
